The values below come from PubChem BioAssay (Tox21).

Each structure is given as a SMILES string. Several values for one entry are separate records, joined by “and”; a condition that tells them apart may be missing. Identical values can stand only once. Inconclusive results are not listed. A call without a number means that no potency is given here. Activity calls are given as the source filed them. The call rests on the fitted dose curve; in most records, active means well fitted cell-killing curve with a large enough effect in the repeat runs; inconclusive means weak or mixed curves, or effect the other way; inactive means no such curve, though single readings can be large or run the other way.
Potency means the concentration at half of the fitted maximal effect.

This assay can be described thus: qHTS assay to identify small molecule antagonists of the peroxisome proliferator-activated receptor gamma (PPARg) signaling pathway - cell viability counter screen (AID 743194). Further: nearly all actives have a fitted effect of over 55% in size. To be noted: PPARg-bla HEK293H viability, CellTiter-Glo luminescence, 17 h; Potency: co-treated with 50 nM rosiglitazone unless noted; series mostly up to 62.6 µM. The text has this:
U.S. Tox21 Program National Center for Advancing Translational Sciences [NCATS] NIH Chemical Genomics Center [NCGC] U.S. Environmental Protection Agency [EPA] National Institutes of Environmental Health Sciences [NIEHS] National Toxicology Program [NTP] U.S. Food and Drug Administration [FDA] Tox21 Assay Overview: The peroxisome proliferator-activated receptors (PPARs) are lipid-activated transcription factors of the nuclear receptor superfamily with three distinct subtypes namely PPAR alpha, PPAR delta (also called PPAR beta) and PPAR gamma (PPARg). All these subtypes heterodimerize with Retinoid X receptor (RXR) and these heterodimers regulate transcription of various genes. PPAR-gamma receptor (glitazone receptor) is involved in the regulation of glucose and lipid metabolism. To identify the compounds that activate PPAR-gamma signaling, GeneBLAzer PPAR gamma UAS-bla HEK293H cell line (Invitrogen, Carlsbad, CA, USA) containing a beta-lactamase reporter gene under the control of an Upstream Activator Sequence (UAS) was used to screen the Tox21 compound library. The cytotoxicity of the Tox21 compound library against the PPARg-bla cell line was tested in parallel by measuring the cell viability using CellTiter-Glo assay in the same wells.
Tox21 Assay Protocol Summary: PPARg-bla cells were dispensed at 3000 cells/5uL/well in 1536-well black wall/clear bottom plates using a Multidrop Combi (Thermo Fisher Scientific, Waltham, MA) dispenser. After the assay plates were incubated at 37 C and 5% CO2 for 5 h, 23 nL of compounds dissolved in DMSO, positive controls or DMSO only was transferred to the assay plate by a Pintool station (Kalypsys, San Diego, CA), followed by addition of 1ul Rosiglitazone (50 nM, final concentration in the wells). The assay plates were incubated at 37 C for 17 h, and then 1 uL of LiveBLAzerTM B/G FRET substrate was added using a Bioraptr Flying Reagent Dispenser (FRD) workstation (Beckman Coulter, Indianapolis, IN, USA). The assay plates were incubated at room temperature for 1 h and fluorescence intensity was measured by an Envision plate reader (PerkinElmer, Shelton, CT). For cell viability readout that measures cytotoxicity, 4 ul/well of CellTiter-Glo reagent was added into the assay plates using a Flying Reagent Dispenser. After 30 min incubation at room temperature, the luminescence intensity in the plates was measured using a ViewLux plate reader (PerkinElmer).
A general note: Quantitative high-throughput screening tests each substance at several concentrations.
In the case of `O=C(O)C(Cl)Cl`, the Potency result was “inactive”.

As to `Nc1ccc(-c2ccc(N)c(Cl)c2)cc1Cl`, the Potency entry was “inactive”.

Consider `Nc1ccc(-c2ccc(N)cc2)cc1`, for which the Potency result is “inactive”. For the compound `O=c1[nH]c(=O)n(Cl)c(=O)n1Cl`, the Potency entry is “inactive”.

With `Cc1cc(Cl)ccc1N`, the Potency result is “inactive”. Then `C[N+](C)(C)Cc1ccccc1`, with “inactive”; and `CCNc1nc(Cl)nc(NCC)n1`, with “inactive”; and `Nc1ccc(Cl)cc1`, with “inactive”. Regarding `O=[N+]([O-])O`, the Potency result was “inactive”. Consider `CN(C)[C@@H]1C(=O)C(C(N)=O)=C(O)[C@@]2(O)C(=O)C3=C(O)c4c(O)cccc4[C@@](C)(O)[C@H]3[C@H](O)[C@@H]12`, for which the Potency result is “inactive”. Take `CC[N+]1(C)CCCC1`: the Potency result is “inactive”.

Turning to `C[C@]12CCC(=O)C=C1CC[C@@H]1[C@@H]2CC[C@]2(C)C(=O)CC[C@@H]12`, the Potency result is “inactive”. The value for `Oc1cccc2cccnc12` was “inactive”; that for `CCCCCCCCCCn1cc[n+](C)c1` was 22.1 µM [setting not given] (active) and 24.6 µM [setting not given] (active) and 4.89 µM [setting not given] (active); that for `CCCCn1cc[n+](C)c1` was “inactive”. With `CCCCCCCCCCCCCC[P+](CCCCCC)(CCCCCC)CCCCCC`, the Potency is 24.7 µM (active) and 7.82 µM (active) and 2.45 µM (active).

As for `CCC(=O)C(CC(C)N(C)C)(c1ccccc1)c1ccccc1` (stereo not given), the Potency entry was “inactive”. As for `CC[n+]1ccccc1`, the Potency result is “inactive”. The value for `CCCCCCCCCCCCOS(=O)(=O)O` was “inactive”; that for `CCC[N+]1(C)CCCC1` was “inactive”. Regarding `O=C(O)COc1ccc(Cl)cc1Cl`, the Potency result was “inactive”. `O=C(O)CC(O)(CC(=O)O)C(=O)O`: the Potency entry was “inactive”. Then `CCCC[N+]1(C)CCCC1`, with “inactive”; and `O=C(O)c1nc(Cl)ccc1Cl`, with “inactive”; and `Cc1cc(-c2ccc(N)c(C)c2)ccc1N`, with “inactive”. In the case of `CC(Cl)(Cl)C(=O)O`, the Potency entry was “inactive”. `O=c1nc(O)n(Cl)c(=O)n1Cl`: the Potency entry is “inactive”.

`Cc1cc(Cl)ccc1OCC(=O)O`: the Potency result is “inactive”.

Consider `COP(=O)(OC)OC=C(Cl)Cl`, for which the Potency entry was “inactive”. `CCCCCC[n+]1ccccc1`: the Potency entry was “inactive”. With `CCOP(=S)(OCC)Oc1ccc2c(C)c(Cl)c(=O)oc2c1`, the Potency result is “inactive”. On to `CC[N+](CC)(CC)CC`, for which the Potency entry is “inactive”. For `O=S(=O)(O)O`, the Potency result is “inactive”. The value for `COCC(=O)N(c1c(C)cccc1C)C(C)C(=O)OC` (stereo not given) was “inactive”; that for `Oc1ccccc1-c1ccccc1` was “inactive”. On to `CCCCCCCCn1cc[n+](C)c1`, for which the Potency entry is “inactive”. For the compound `N#CS`, the Potency entry was “inactive”.

Consider `CCCCCCCCCCCC(=O)O`, for which the Potency entry was “inactive”.

On to `CC(=O)[O][Hg][c]1ccccc1`, for which the Potency was 686 nM (active) and 309 nM (active) and 1.88 µM (active). Turning to `O=[N+]([O-])c1ccccc1O`, the Potency entry is “inactive”.
